From PubChem BioAssay (NCATS)
Records with an inconclusive call do not appear. Where a call stands in place of a potency, no number is given. Calls of active or inactive are those of the source. Unless noted, calls follow the shape of the dose curve; as a rule, active = well fitted curve in the direction sought with a large enough effect; inconclusive = small, poorly fitted or top-dose-only effect, or another doubt; inactive = no such curve, though single readings can be large; an effect the other way counts as inactive or inconclusive.

What was measured:
[1] = qHTS for Inhibitors of the Functional Ribonucleoprotein Complex (vRNP) of Lassa (LASV) Arenavirus: LASV Primary Screen - GLuc reporter signal (AID 1347082; calls by dose curve; tested in HEK293 reporter line; also: nearly all actives have a fitted effect of over 60% in size)
[2] = qHTS for Inhibitors of the Functional Ribonucleoprotein Complex (vRNP) of Lassa (LASV) Arenavirus: Viability assay - alamar blue signal for LASV Primary Screen (AID 1347083; calls by dose curve; tested in HEK293 reporter line; also: nearly all actives have a fitted effect of over 80% in size)
[3] = qHTS for Inhibitors of the Functional Ribonucleoprotein Complex (vRNP) of Lymphocytic Choriomeningitis Arenaviruses (LCMV): Viability assay - alamar blue signal for LCMV Primary Screen (AID 1347085; calls by dose curve; tested in HEK293 reporter line; also: nearly all actives have a fitted effect of over 80% in size)
[4] = target: Nucleoprotein (Lymphocytic choriomeningitis virus (strain Armstrong)) (UniProt P09992); assay: qHTS for Inhibitors of the Functional Ribonucleoprotein Complex (vRNP) of Lymphocytic Choriomeningitis Arenaviruses (LCMV): LCMV Primary Screen - GLuc reporter signal (AID 1347086; calls by dose curve; also: nearly all actives have a fitted effect of over 70% in size)
Nucleoprotein (Lymphocytic choriomeningitis virus (strain Armstrong)), sequence (P09992 whole entry, looked up): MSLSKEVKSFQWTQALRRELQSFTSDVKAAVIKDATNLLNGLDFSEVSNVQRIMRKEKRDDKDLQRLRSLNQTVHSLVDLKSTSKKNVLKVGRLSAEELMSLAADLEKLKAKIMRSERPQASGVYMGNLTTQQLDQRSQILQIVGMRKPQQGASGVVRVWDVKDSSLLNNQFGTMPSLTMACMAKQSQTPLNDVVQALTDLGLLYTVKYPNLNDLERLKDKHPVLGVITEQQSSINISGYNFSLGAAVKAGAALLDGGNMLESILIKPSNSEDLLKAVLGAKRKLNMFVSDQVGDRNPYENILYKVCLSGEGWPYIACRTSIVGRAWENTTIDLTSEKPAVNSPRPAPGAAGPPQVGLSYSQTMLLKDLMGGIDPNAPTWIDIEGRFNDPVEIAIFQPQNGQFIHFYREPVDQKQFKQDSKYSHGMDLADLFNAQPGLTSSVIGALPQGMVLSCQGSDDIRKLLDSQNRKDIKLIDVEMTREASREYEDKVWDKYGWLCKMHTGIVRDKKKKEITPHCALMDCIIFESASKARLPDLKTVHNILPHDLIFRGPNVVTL

[5] = qHTS of pediatric cancer cell lines to identify multiple opportunities for drug repurposing: Primary screen for TC32 cells (AID 1347089); also: nearly all actives have a fitted effect of over 60% in size
Method in brief: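 Luminescent ATP read-out (CellTiter-Glo) of metabolically active TC32 cells after 48 h exposure. Concentration-response curves came from 11-point (MIPE, 0.78 nM–46 µM) or 8-point (NPC, 0.59 nM–46 µM) primary titrations; follow-up used 11 points.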

[6] = qHTS of pediatric cancer cell lines to identify multiple opportunities for drug repurposing: Primary screen for DAOY cells (AID 1347090); also: nearly all actives have a fitted effect of over 55% in size
Method in brief: (§1)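 Eight- or eleven-point concentration series, 48 h treatment at 37 degrees C in growth media; readout CellTiter-Glo luminescence. Potency and efficacy were taken from the concentration-response curves.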

[7] = qHTS of pediatric cancer cell lines to identify multiple opportunities for drug repurposing: Primary screen for SJ-GBM2 cells (AID 1347091)
Method in brief: as §1

[8] = qHTS of pediatric cancer cell lines to identify multiple opportunities for drug repurposing: Primary screen for A673 cells (AID 1347092); also: nearly all actives have a fitted effect of over 45% in size
Method in brief: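 Cell viability of A673 measured by CellTiter-Glo ATP luminescence after 48 hours compound exposure. Dilution series spanned 0.78 nM to 46 µM (MIPE, 11-point) or 0.59 nM to 46 µM (NPC, 8-point); bortezomib 2.3 uM positive control.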

[9] = qHTS of pediatric cancer cell lines to identify multiple opportunities for drug repurposing: Primary screen for SK-N-MC cells (AID 1347093)
Method in brief: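 Metabolically active cells were quantified by ATP-dependent luminescence (CellTiter-Glo, 15 min at room temperature) following 48 h treatment. Cells had been plated at 500-1,000 per well and settled for 5 h beforehand.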

[10] = qHTS of pediatric cancer cell lines to identify multiple opportunities for drug repurposing: Primary screen for NB-EBc1 cells (AID 1347095)
Method in brief: (§2)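 Cells plated at 500-1,000/well in growth medium, compounds added after 5 h. MIPE tested at 11 points (from 0.78 nM), NPC at 8 points (from 0.59 nM). CellTiter-Glo luminescence after 48 h; concentration-response curves from primary screen.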

[11] = qHTS of pediatric cancer cell lines to identify multiple opportunities for drug repurposing: Primary screen for U-2 OS cells (AID 1347096); also: nearly all actives have a fitted effect of over 50% in size
Method in brief: (§3)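 Cells (500-1,000/well) in growth media were settled 5 h at 37 degrees C, then given compounds for 48 h. Viability was read as CellTiter-Glo luminescence. Primary runs used MIPE at 11 points (0.78 nM-46 µM) and NPC at 8 points (0.59 nM-46 µM); follow-ups used 11 points.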

[12] = qHTS of pediatric cancer cell lines to identify multiple opportunities for drug repurposing: Primary screen for Saos-2 cells (AID 1347097); also: nearly all actives have a fitted effect of over 40% in size
Method in brief: as §2

[13] = qHTS of pediatric cancer cell lines to identify multiple opportunities for drug repurposing: Primary screen for NB1643 cells (AID 1347099); also: nearly all actives have a fitted effect of over 50% in size
Method in brief: as §2

[14] = qHTS of pediatric cancer cell lines to identify multiple opportunities for drug repurposing: Primary screen for LAN-5 cells (AID 1347100)
Method in brief: as §3

[15] = qHTS of pediatric cancer cell lines to identify multiple opportunities for drug repurposing: Primary screen for BT-37 cells (AID 1347094)
Method in brief: as §2

[16] = qHTS of pediatric cancer cell lines to identify multiple opportunities for drug repurposing: Primary screen for SK-N-SH cells (AID 1347098); also: nearly all actives have a fitted effect of over 65% in size
Method in brief: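 Cells (500-1,000/well) rested 5 h, then received compounds for 48 h; metabolically active cells were measured by CellTiter-Glo luminescence. Final concentrations spanned up to 46 µM (MIPE, 11-point) or 0.59 nM-46 µM (NPC, 8-point) in primary screens, 11-point in follow-ups.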
Potency is read from the fitted curve at half-maximal effect.

Structure (SMILES) | Potency [1] | Potency [2] | Potency [3] | Potency [4] | Potency [5] | Potency [6] | Potency [7] | Potency [8] | Potency [9] | Potency [10] | Potency [11] | Potency [12] | Potency [13] | Potency [14] | Potency [15] | Potency [16]
CC(O)CN1CCN(CC(=O)[O-])CCN(CC(=O)[O-])CCN(CC(=O)[O-])CC1.[Gd+3] (configuration not stated) | inactive | inactive | inactive | inactive | inactive | inactive | inactive | inactive | inactive | inactive | inactive | inactive | inactive | inactive | – | –
O=[N+]([O-])c1c(Cl)c(Cl)cc(Cl)c1Cl | inactive | inactive | inactive | inactive | inactive | inactive | inactive | inactive | – | inactive | inactive | inactive | inactive | inactive | – | –
N#C[C@H](O[C@@H]1O[C@H](CO[C@@H]2O[C@H](CO)[C@H](O)[C@H](O)[C@H]2O)[C@H](O)[C@H](O)[C@H]1O)c1ccccc1 | 17200 nM (active) | 19300 nM (active) | 38500 nM (active) | 24300 nM (active) | inactive | 23500 nM (active) | 26400 nM (active) | 29600 nM (active) | 10500 nM (active) | inactive | inactive | 18700 nM (active) | 11800 nM (active) | 23500 nM (active) | 24300 nM (active) | –
C[C@@H]1O[C@@H](O[C@@H]2C=C3CC[C@@H]4[C@@H](CC[C@]5(C)[C@H](c6ccc(=O)oc6)CC[C@@]45O)[C@@]3(C)CC2)[C@H](O)[C@H](O)[C@H]1O | 68.5 nM (active) | 68.5 nM (active) | 54.4 nM (active) | 76.9 nM (active) | 41.5 nM (active) | 14.8 nM (active) | 8.3 nM (active) | 14.8 nM (active) | 8.3 nM (active) | 41.8 nM (active) | 23.5 nM (active) | 52.6 nM (active) | 83.3 nM (active) | 14.8 nM (active) | 9.7 nM (active) | –
Oc1ccc2c3c1O[C@H]1[C@@H](O)C=C[C@H]4[C@@H](C2)NCC[C@@]341 | inactive | inactive | inactive | inactive | inactive | inactive | inactive | inactive | inactive | inactive | inactive | inactive | inactive | – | – | inactive
COc1ccc2c(c1)CN(C)CC2c1ccc(Cl)c(Cl)c1 (configuration not stated) | inactive | 7690 nM (active) | inactive | inactive | inactive | inactive | 18700 nM (active) | – | 18700 nM (active) | – | inactive | 18700 nM (active) | – | 20900 nM (active) | – | –
CC1=C(C(=O)O)N2C(=O)[C@@H](N)[C@H]2SC1 | inactive | inactive | inactive | inactive | inactive | inactive | inactive | inactive | inactive | inactive | inactive | inactive | inactive | inactive | – | –
O=C(O)c1cc(Oc2ccc(C(F)(F)F)cc2Cl)ccc1[N+](=O)[O-] | inactive | inactive | inactive | inactive | inactive | inactive | inactive | inactive | inactive | inactive | inactive | inactive | inactive | inactive | inactive | –
COCCOCCO | inactive | inactive | inactive | inactive | inactive | inactive | inactive | inactive | inactive | inactive | inactive | inactive | inactive | inactive | – | inactive
O=C(Nc1ccccc1-c1ccc(Cl)cc1)c1cccnc1Cl | inactive | inactive | inactive | inactive | inactive | inactive | inactive | inactive | inactive | – | inactive | inactive | inactive | inactive | inactive | inactive
O=c1[nH]c2ccc(Cl)cc2c(N[C@@H]2CN3CCC2CC3)c1-c1nc2ccccc2[nH]1 | 1220 nM (active) | 122 nM (active) | 217 nM (active) | 863 nM (active) | 930 nM (active) | 743 nM (active) | 46.9 nM (active) | 296 nM (active) | 33.2 nM (active) | 41.8 nM (active) | 187 nM (active) | 418 nM (active) | 526 nM (active) | 148 nM (active) | – | 9610 nM (active)
CC(=CCCC1=CCC(C2=CC(=O)OC2O)OC1O)CCC1=C(C)CCCC1(C)C (configuration not stated) | inactive | inactive | inactive | inactive | inactive | inactive | inactive | inactive | – | inactive | inactive | inactive | inactive | inactive | – | –
Nc1ccc(Sc2ccc(N)cc2)cc1 | inactive | inactive | inactive | inactive | inactive | inactive | inactive | – | inactive | inactive | inactive | – | inactive | inactive | inactive | –
